# Assay results published in PubChem BioAssay AID540351 (The Scripps Research Institute Molecular Screening Center, 2011).
# Unmarked numbers belong to inactive results. The rule behind the calls is not given here.
# Test system: Rolipram
# Assay: off-target receptor, channel and CYP panel, profiling panel, selectivity assay for S1P3 agonist project, biochemical, Ricerca HitProfilingScreen, CYP450 (AID 540351)
# Conditions: Ricerca receptor/enzyme binding panel plus CYP450, at 30 µM, active compounds read high
smiles,measurement,value
O=C(c1cc(C2CC2)on1)N(C1CCCCC1)C1CCCCC1,inhibition,18%
